GalR3 antagonist = human GalR3 antagonism; inhibition, % at 3 µM; AID 651719; 360,000 compounds, 0.44% hits; HEK293 GalR3-CNG cAMP membrane potential fluorescence; galR3 body fused to GalR1 C-terminus;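 active means inhibition above the screen-wide average plus 3 SD, cut at about 13% in these data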;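 further: forskolin and galanin both at EC90 stimulate the cells; cAMP rise reported by CNG channel membrane potential dye signal; 0% = forskolin plus galanin with DMSO and 100% = forskolin alone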
SRC2 inh = human SRC2 (NCOA2) inhibition | Q15596 | HEK293 GAL4-SRC2 luciferase reporter, luminescence | inhibition, % at 9 µM | 370,000 compounds, 0.17% hits;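 active means inhibition above the mean inhibition of all tested compounds plus 3 SD, set per campaign, cut at about 52% in these data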;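 further: 0% = DMSO treated cells and 100% = cells given Gossypol at 36 µM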
LRH-1 inv ag = inverse agonists of human LRH-1 (NR5A2) | O00482 | HEK293T StAR-luciferase reporter, LRH-1 transfected, 24 h | inhibition, % at 3.6 µM | 360,000 compounds, 0.13% hits;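 active means inhibition above the mean inhibition of all tested compounds plus 3 SD, cut at about 73% in these data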;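 further: 0% = DMSO wells and 100% = reporter-only cells lacking LRH-1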
NCOA1 inh = inhibitors of human steroid receptor coactivator 1 (SRC1); HEK293 GAL4-SRC1 luciferase reporter, luminescence; inhibition, % at 3.6 µM; 360,000 compounds, 0.12% hits; AID 588354; Q15788;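 active means inhibition above the campaign mean plus 3 SD, with each screening campaign given its own cutoff, cut at about 60% in these data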;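 further: 0% = DMSO treated cells and 100% = gossypol at 36 µM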
COUP-TFII inh = blocks human COUP-TFII nuclear receptor; 370,000 compounds, 0.7% hits; inhibition, % at 8.6 µM; P24468; HEK293T NGFI-A luciferase reporter, luminescence; AID 686940;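 active means inhibition above a per-plate cutoff, mean inhibition of test wells between control levels plus 3 SD, cut at about 38% in these data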;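 further: cells cotransfected with COUP-TFII expression vector driving the NGFI-A reporter; 0% = median of COUP-TF2 test wells and 100% = reporter-only cells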
SRC3 inh = human NCOA3 inhibition; Q9Y6Q9; HEK293 GAL4-SRC3 luciferase reporter, luminescence; inhibition, % at 3.6 µM; 360,000 compounds, 0.17% hits; AID 588352;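 active means inhibition above a per-campaign cutoff, the mean of all compounds plus 3 SD, cut at about 60% in these data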;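 further: 0% = DMSO-treated cells and 100% = gossypol-treated cells at 36 µM; higher means less SRC3-driven luciferase light from the GAL4 reporter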
VP16 Luc counter = inhibits VP16 reporter, flagging COUP-TFII antagonist hits; shares compounds with COUP-TFII inh; HEK293 Gal4-VP16 luciferase reporter, luminescence; inhibition, % at 8.5 µM; 2,500 compounds, 25% hits; AID 687007; in the data active means inhibition above about 13%
COUP-TFII conf = COUP-TFII (NR2F2) inhibition, confirmation assay; shares compounds with COUP-TFII inh; HEK293 NGFI-A luciferase reporter, luminescence; inhibition, % at 8.5 µM; 2,500 compounds, 45% hits; AID 687008;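 active means mean inhibition over three repeats above a set limit taken from the earlier primary screen, cut at about 38% in these data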;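 further: 100% = cells given the luciferase reporter alone without the COUP-TF2 vector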
* marks the source's active call; other numbers are inactive results. Rows were chosen to be rich in hits. Some 1.1% of all compounds tested hit in one or more screens of this group.

For O=C(CN1CCC(NC(=O)NC2CCCC2)CC1)Nc1ccc2c(c1)OCCO2 the results were SRC2 inh -17 and COUP-TFII inh 10.
`CCCCCCCCN1CCS(=O)(=O)N(Cc2ccc(C)cc2)C(C(=O)OC)C1` (stereo unspecified) gave SRC2 inh 12 and COUP-TFII inh 20.
CC(C)(C)c1ccc(OCCC(=O)Nc2cccc(S(=O)(=O)NC3=NCCCCC3)c2)cc1 was read as GalR3 antagonist -3, SRC2 inh 8, LRH-1 inv ag 20, NCOA1 inh 8, COUP-TFII inh 40*, SRC3 inh 10, VP16 Luc counter -2 and COUP-TFII conf 11.
`CCCNC(=O)C1(C)CCCN(Cc2cc(-c3ccccc3)n(C)n2)C1` (stereo unspecified) gave GalR3 antagonist -4, SRC2 inh 6, LRH-1 inv ag -1, NCOA1 inh 7, COUP-TFII inh -2 and SRC3 inh 4.
CCCCOc1ccc(C(=O)NC2CCCCN(Cc3ccc(C)cc3)C2=O)cc1 (stereo unspecified) was read as SRC2 inh 19, COUP-TFII inh 40*, VP16 Luc counter -12 and COUP-TFII conf 25.
Screening Cc1ccc(NC(=O)c2ccc(OCc3c(C)noc3C)cc2)cc1C returned GalR3 antagonist -6, SRC2 inh 8, LRH-1 inv ag -1, NCOA1 inh -12, COUP-TFII inh 38*, SRC3 inh 1, VP16 Luc counter -45 and COUP-TFII conf -9.
Screening COc1ccc(CCNC(=O)C(=O)NCC2OCCN2S(=O)(=O)c2ccc(Cl)cc2)cc1OC (stereo unspecified) returned SRC2 inh 21, LRH-1 inv ag 13, NCOA1 inh -3, COUP-TFII inh 42*, SRC3 inh 2, VP16 Luc counter 3 and COUP-TFII conf 17.
CC(C)(C)N(NC(=O)NCCCl)C(=O)c1ccccc1Cl was read as SRC2 inh -7 and COUP-TFII inh -8.
Screening COc1cccc([C@@H](NC(=O)C(F)(F)F)[C@@H]2CCCC=C2c2ccccc2)c1 returned GalR3 antagonist -12, SRC2 inh -3 and COUP-TFII inh 15.
`O=C(CN(Cc1ccco1)C(=O)Cn1nnc(-c2ccc(F)cc2)n1)NC1CCCC1` gave GalR3 antagonist 3, SRC2 inh 1, LRH-1 inv ag 14, NCOA1 inh 11, COUP-TFII inh 5 and SRC3 inh -5.
Screening COc1ccc(CCNC(=O)C(C)n2nc(C)c3c(C)n(-c4ccc(C)cc4)nc3c2=O)c(OC)c1 (stereo unspecified) returned GalR3 antagonist -10, SRC2 inh 9, LRH-1 inv ag 37, NCOA1 inh 17, COUP-TFII inh 61*, SRC3 inh 35, VP16 Luc counter 4 and COUP-TFII conf 62*.
Screening CC(=O)CSc1ccc(-c2nc3ccccc3[nH]2)cn1 returned GalR3 antagonist -7, SRC2 inh -3, LRH-1 inv ag -138, NCOA1 inh -90, COUP-TFII inh -3 and SRC3 inh -65.
Screening Cc1ccc2c(c1)c(/C=C/c1cc[n+](C)cc1)c(C)n2C returned GalR3 antagonist -7, SRC2 inh -42, LRH-1 inv ag 60, NCOA1 inh 42, COUP-TFII inh 54*, SRC3 inh 33, VP16 Luc counter 10 and COUP-TFII conf 31.
`COc1ccc(-c2c[n+]3c(n2-c2ccccc2)SCC3)cc1` gave GalR3 antagonist 0, SRC2 inh 14, LRH-1 inv ag 25, NCOA1 inh 26, COUP-TFII inh 57*, SRC3 inh 39, VP16 Luc counter 10 and COUP-TFII conf 29.
Cc1ccc(C(=O)C[n+]2cc(-c3ccc(C)cc3)n3c2CCCCC3)cc1 was read as GalR3 antagonist 20*, SRC2 inh 17, LRH-1 inv ag 74*, NCOA1 inh 22, COUP-TFII inh 46*, SRC3 inh 54, VP16 Luc counter 9 and COUP-TFII conf 37.
Cc1ccc(NC(=O)Cn2nnc(-c3ccccc3F)n2)c(C)c1 was read as SRC2 inh -5 and COUP-TFII inh -8.
For Cc1ccc(CC(=O)Nc2ccncc2)cc1 the results were GalR3 antagonist -2, SRC2 inh 17, LRH-1 inv ag 46, NCOA1 inh 0, COUP-TFII inh 55*, SRC3 inh 4, VP16 Luc counter -9 and COUP-TFII conf 24.
`COc1ccc(CCNc2ncnc3c2oc2ccccc23)cc1OC` gave GalR3 antagonist -1, SRC2 inh 18, LRH-1 inv ag 50, NCOA1 inh 25, COUP-TFII inh 76*, SRC3 inh 36, VP16 Luc counter 2 and COUP-TFII conf 73*.
C[C@H](O)[C@@H]1C(=O)N2CCc3c([nH]c4c(-c5ccc6c(c5)OCO6)cccc34)[C@@H]2C[C@@H]1N(C)C(=O)NC1CCCCC1 was read as GalR3 antagonist -7, SRC2 inh 10 and COUP-TFII inh 15.
For O=C(NCc1ccncc1)c1ccc(Oc2ccccc2)cc1 the results were GalR3 antagonist -11, SRC2 inh 6, LRH-1 inv ag 21, NCOA1 inh -3, COUP-TFII inh 22 and SRC3 inh 11.
For COc1ccc(NC(=O)N2CCN(c3nc(-c4cccc(OC)c4)cs3)CC2)cc1 the results were GalR3 antagonist -7, SRC2 inh 1, LRH-1 inv ag -5, NCOA1 inh 3, COUP-TFII inh 40*, SRC3 inh 19, VP16 Luc counter -14 and COUP-TFII conf 14.
For CC(C)N(Cc1nccn1C)C(=O)c1cc(COc2ccc3ncccc3c2)on1 the results were GalR3 antagonist -10, SRC2 inh -5, LRH-1 inv ag 21, NCOA1 inh 9, COUP-TFII inh 40*, SRC3 inh 7, VP16 Luc counter -3 and COUP-TFII conf 6.
Screening COc1ccc2oc(C)c(C(=O)c3ccccc3)c2c1 returned GalR3 antagonist 5, SRC2 inh -15, LRH-1 inv ag -18, NCOA1 inh -8, COUP-TFII inh 7 and SRC3 inh 12.
`NS(=O)(=O)c1ccc(CCNC(=O)COC(=O)CCc2ccccc2)cc1` gave GalR3 antagonist -5, SRC2 inh 9, LRH-1 inv ag 4, NCOA1 inh -7, COUP-TFII inh -19 and SRC3 inh 6.
For CCCCNC(=O)C[C@H]1C[C@@]2(C(=O)OC)C(=C[C@H](C(C)(C)C)O[C@@H]2C)N(Cc2ccc(Cl)cc2Cl)C1=O the results were SRC2 inh 7 and COUP-TFII inh 15.

Screening data deposited in PubChem BioAssay by The Scripps Research Institute Molecular Screening Center.
